Measurements taken from PubChem BioAssay (NCI).
About 79,000 compounds went through this panel and 15% of them were active in at least one assay; those are over-represented in the sample as a whole. Calls of active or inactive are those of the source. Rule as the data show it: active = growth inhibition above about 70%; inactive = the rest.

What was measured:
[1] = NCI Yeast Anticancer Drug Screen. Data for the sgs1 strain (AID 173);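 also: 0% = growth of vehicle-only control cultures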; conditions: S. cerevisiae sgs1 mutant, hits give high values
Procedure, shortened: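 Relative growth inhibition, referenced to vehicle, was determined in a yeast strain with a defined alteration affecting DNA damage repair or cell cycle control after compound exposure.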

[2] = NCI Yeast Anticancer Drug Screen. Data for the mlh1 rad18 strain (AID 175); conditions: S. cerevisiae mlh1 rad18 strain growth inhibition, hits give high values
Procedure, shortened: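 In this whole-cell yeast screen, a strain with altered DNA damage repair is challenged with compound, and its growth is measured against matched vehicle-treated controls.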

[3] = NCI Yeast Anticancer Drug Screen. Data for the rad18 strain (AID 177); conditions: S. cerevisiae rad18 mutant growth inhibition, hits give high values
Procedure, shortened: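 Screen uses a yeast strain with a defined lesion in DNA damage repair; compound effect is read as loss of growth compared to untreated vehicle cultures.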

[4] = NCI Yeast Anticancer Drug Screen. Data for the wt1 strain (AID 149);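 also: 0% = growth of vehicle-treated wt1 cultures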; conditions: S. cerevisiae wt1 strain (SPY 50644) growth inhibition, hits give high values
Procedure, shortened: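 Growth inhibition read against vehicle controls after compound exposure of the wt1 yeast strain.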

[5] = NCI Yeast Anticancer Drug Screen. Data for the rad50EPP+ strain (AID 151);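 also: 0% = growth of vehicle-treated control cultures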; conditions: S. cerevisiae rad50 mutant strain, hits give high values
Procedure, shortened: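 One strain with a rad50 alteration (rad50EPP+) was compound-treated, its growth then compared to that of vehicle controls.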

[6] = NCI Yeast Anticancer Drug Screen. Data for the mgt1 strain (AID 153); conditions: S. cerevisiae mgt1 mutant growth inhibition, hits give high values
Procedure, shortened: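 After exposure of the mgt1 yeast mutant to compound, growth was measured and reported as inhibition compared with vehicle controls.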

[7] = NCI Yeast Anticancer Drug Screen. Data for the rad50 strain (AID 155);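 also: 0% = growth of vehicle-only cultures of the same strain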; conditions: S. cerevisiae rad50 strain growth inhibition, hits give high values
Procedure, shortened: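 Readout: growth inhibition relative to vehicle-treated cultures. Compound exposure was carried out in a genetically defined yeast strain deficient in DNA damage repair.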

[8] = NCI Yeast Anticancer Drug Screen. Data for the mec2-1 strain (AID 157); conditions: S. cerevisiae mec2-1 strain, hits give high values
Procedure, shortened: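 Test agents were screened against the mec2-1 yeast strain, with defined DNA repair or cell cycle alteration. Growth was scored as inhibition against vehicle-only controls.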

[9] = NCI Yeast Anticancer Drug Screen. Data for the rad14 strain (AID 159);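 also: 0% = growth of vehicle-treated control cultures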; conditions: S. cerevisiae rad14 strain growth inhibition, hits give high values
Procedure, shortened: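 Growth inhibition vs vehicle controls; genetically altered yeast strain (DNA damage repair defect) treated with test compounds.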

[10] = NCI Yeast Anticancer Drug Screen. Data for the sgs1 mgt1 strain (AID 161);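 also: 0% = growth of cultures given vehicle only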; conditions: S. cerevisiae sgs1 mgt1 strain, hits give high values
Procedure, shortened: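 Test agents were incubated with a DNA-repair-mutant yeast strain. Growth was then read and compared against vehicle-treated controls.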

[11] = NCI Yeast Anticancer Drug Screen. Data for the CLN2oe strain (AID 163);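 also: 0% = growth of vehicle-only control cultures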; conditions: S. cerevisiae CLN2oe strain, hits give high values
Procedure, shortened: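 Here, growth inhibition in a cell-cycle-altered yeast strain after compound exposure was quantified against vehicle control growth.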

[12] = NCI Yeast Anticancer Drug Screen. Data for the bub3 strain (AID 167); conditions: S. cerevisiae bub3 mutant strain, hits give high values
Procedure, shortened: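 Readout: yeast growth inhibition, expressed relative to vehicle-only wells. The test organism is a mutant strain from a panel with lesions in DNA repair or checkpoint genes.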

[13] = NCI Yeast Anticancer Drug Screen. Data for the wt2 strain (AID 169);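 also: 0% = growth of vehicle-treated yeast cultures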; conditions: S. cerevisiae wt2 strain growth inhibition, hits give high values
Procedure, shortened: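 Genetically defined yeast strains from a DNA-repair/cell-cycle panel were used. Compound-exposed yeast growth was measured, and the inhibition was calculated relative to vehicle treatment.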

[14] = NCI Yeast Anticancer Drug Screen. Data for the mlh1 strain (AID 171);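 also: 0% = growth of vehicle-treated control cultures of the same strain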; conditions: S. cerevisiae mlh1 strain growth inhibition, hits give high values
Procedure, shortened: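 Here the genetically defined yeast mutant is grown with each compound, and the extent to which its growth falls below that of vehicle-exposed cells is reported.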

[15] = NCI Yeast Anticancer Drug Screen. Data for the cln2 rad14 strain (AID 165);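 also: 0% = growth equal to vehicle treated cultures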; conditions: S. cerevisiae cln2 rad14 strain, hits give high values
Procedure, shortened: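 Growth of compound-exposed yeast (cln2 rad14 genotype) measured and expressed as inhibition relative to vehicle.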

[16] = at 5.0 µM (retest, dose inferred, filed as 0.5)
[17] = at 50.0 µM (retest, dose inferred, filed as 5.0)

Measured: growth inhibition

[Cl][Pt+2][Cl].[NH-]CC1(C[NH-])CCCCC1
inactive: [1]; at 1.2 µM -14% | [1]; at 3.7 µM 11% | [2]; [16] 3% | [3]; at 1.2 µM -24% | [3]; at 3.7 µM -6%
active: [1]; at 11.0 µM 83% | [1]; at 33.0 µM 98% | [1]; at 100.0 µM 97% | [2]; [17] 99% | [2]; at 50.0 µM 88.8% | [3]; at 11.0 µM 89% | [3]; at 33.0 µM 97% | [3]; at 100.0 µM 96%

Nc1nc(Nc2ccccc2)nc(Nc2ccccc2)n1
active: [4]; at 100.0 µM 81% | [6]; at 100.0 µM 92% | [7]; at 50.0 µM 93.5% | [7]; at 100.0 µM 93% | [8]; at 50.0 µM 85.8% | [8]; at 100.0 µM 81% | [9]; at 100.0 µM 95% | [10]; at 50.0 µM 94% | [11]; at 100.0 µM 87% | [12]; at 50.0 µM 91.5% | [12]; at 100.0 µM 95% | [13]; at 100.0 µM 96% | [14]; at 100.0 µM 97% | [2]; at 50.0 µM 96.5% | [3]; at 100.0 µM 96%
inactive: [4]; at 1.2 µM -3% | [4]; at 3.7 µM -10% | [4]; at 11.0 µM -12% | [4]; at 33.0 µM -15% | [5]; at 1.2 µM 1% | [5]; at 3.7 µM -6% | [5]; at 11.0 µM 21% | [5]; at 33.0 µM 28% | [5]; at 100.0 µM 50% | [6]; at 1.2 µM -1% | [6]; at 3.7 µM -7% | [6]; at 11.0 µM -3% | [6]; at 33.0 µM 2% | [7]; at 1.2 µM -6% | [7]; at 3.7 µM -10% | [7]; [16] 4% | [7]; at 11.0 µM -6% | [7]; at 33.0 µM 11% | [7]; [17] 7% | [8]; at 1.2 µM -1% | [8]; at 3.7 µM 1% | [8]; [16] -2% | [8]; at 11.0 µM -1% | [8]; at 33.0 µM -2% | [8]; [17] 21% | [9]; at 1.2 µM 5% | [9]; at 3.7 µM 1% | [9]; at 11.0 µM 1% | [9]; at 33.0 µM 36% | [10]; [16] 3% | [10]; [17] 66% | [11]; at 1.2 µM -7% | [11]; at 3.7 µM -6% | [11]; at 11.0 µM -6% | [11]; at 33.0 µM -3% | [12]; at 1.2 µM -4% | [12]; at 3.7 µM -3% | [12]; [16] -5% | [12]; at 11.0 µM -8% | [12]; at 33.0 µM 5% | [12]; [17] 32% | [13]; at 1.2 µM -15% | [13]; at 3.7 µM -8% | [13]; at 11.0 µM -7% | [13]; at 33.0 µM 66% | [14]; at 1.2 µM -6% | [14]; at 3.7 µM -2% | [14]; at 11.0 µM -3% | [14]; at 33.0 µM 35% | [2]; [16] 0% | [2]; [17] 58% | [3]; at 1.2 µM -1% | [3]; at 3.7 µM 5% | [3]; at 11.0 µM 2% | [3]; at 33.0 µM 31%

CCOC(=O)/C=C1\CCCn2c1ncc(C(=O)OCC)c2=O
active: [8]; at 50.0 µM 77% | [12]; [17] 94% | [2]; at 50.0 µM 89.8%
inactive: [4]; at 1.2 µM 2% | [4]; at 3.7 µM 5% | [4]; at 11.0 µM 6% | [4]; at 33.0 µM 10% | [4]; at 100.0 µM 17% | [5]; at 1.2 µM -1% | [5]; at 3.7 µM -2% | [5]; at 11.0 µM -2% | [5]; at 33.0 µM -4% | [5]; at 100.0 µM -1% | [6]; at 1.2 µM 3% | [6]; at 3.7 µM 2% | [6]; at 11.0 µM 6% | [6]; at 33.0 µM -2% | [6]; at 100.0 µM 26% | [7]; at 1.2 µM -1% | [7]; at 3.7 µM -8% | [7]; [16] 8% | [7]; at 11.0 µM -3% | [7]; at 33.0 µM 20% | [7]; [17] 30% | [7]; at 50.0 µM 69.5% | [7]; at 100.0 µM 31% | [8]; at 1.2 µM 3% | [8]; at 3.7 µM 4% | [8]; [16] -5% | [8]; at 11.0 µM 7% | [8]; at 33.0 µM 17% | [8]; [17] 42% | [8]; at 100.0 µM 32% | [9]; at 1.2 µM 4% | [9]; at 3.7 µM 2% | [9]; at 11.0 µM 7% | [9]; at 33.0 µM 12% | [9]; at 100.0 µM 18% | [11]; at 1.2 µM 3% | [11]; at 3.7 µM 4% | [11]; at 11.0 µM 7% | [11]; at 33.0 µM 12% | [11]; at 100.0 µM 13% | [15]; [16] -25% | [15]; [17] 24% | [15]; at 50.0 µM 55.7% | [12]; at 1.2 µM 2% | [12]; at 3.7 µM 0% | [12]; [16] -13% | [12]; at 11.0 µM 4% | [12]; at 33.0 µM 10% | [12]; at 50.0 µM 59.5% | [12]; at 100.0 µM 28% | [13]; at 1.2 µM 1% | [13]; at 3.7 µM 2% | [13]; at 11.0 µM 4% | [13]; at 33.0 µM 11% | [13]; at 100.0 µM 28% | [14]; at 1.2 µM 2% | [14]; at 3.7 µM 3% | [14]; at 11.0 µM 8% | [14]; at 33.0 µM 15% | [14]; at 100.0 µM 38% | [1]; at 1.2 µM 3% | [1]; at 3.7 µM 5% | [1]; at 11.0 µM 6% | [1]; at 33.0 µM 24% | [1]; at 100.0 µM 51% | [2]; [16] 8% | [2]; [17] 48% | [3]; at 1.2 µM 1% | [3]; at 3.7 µM 5% | [3]; at 11.0 µM 14% | [3]; at 33.0 µM 30% | [3]; at 100.0 µM 55%
